Source: PubChem BioAssay (EPA / NIEHS)
The source made the active and inactive calls. How the source made its calls: active means hit-call score of the fitted dose curve at least 0.9, where 1 is the maximum; inactive means score below 0.9.

Assay: BSK_LPS_SRB: Viability Assessment in the BioMAP Diversity Plus: LPS Assay (AID 2283079);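 further: fitted in both directions against DMSO so loss or gain of signal counts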
Settings: primary human HUVEC with PBMC
Method: BSK_LPS is a cell-based, multiplexed-readout assay that uses umbilical vein endothelium and peripheral blood mononuclear cells, a human vascular primary cell co-culture, with measurements taken at 24 hours after chemical dosing in a 96-well plate.BSK_LPS_SRB is an assay component measured in the BSK_LPS assay. It measures 0.1% sulforhodamine related to cell death using Sulforhodamine staining technology.Data from the assay component BSK_LPS_SRB was analyzed into 1 assay endpoint. This assay endpoint, BSK_LPS_SRB, was analyzed with bidirectional fitting relative to DMSO as the negative control and baseline of activity. Using a type of viability reporter, gain or loss-of-signal activity can be used to understand changes in the signaling. Furthermore, this assay endpoint can be referred to as a primary readout, because this assay has produced multiple assay endpoints where this one serves a signaling function. To generalize the intended target to other relatable targets, this assay endpoint is annotated to the cell morphology intended target family, where the subfamily is cell conformation.
The levels of cell surface (or secreted, indicated by the prefix "s") biomarker endpoints were measured by ELISA. Overt cytotoxicity to cells in confluent adherent cultures (all systems other than the BT system) was assessed by measuring total protein levels using sulforhodamine B (SRB) staining in parallel cultures at the time of biomarker measurements, indicated as SRB endpoints. For proliferation assays for adherent cell types, individual cell types are cultured at sub-confluence and relative cell numbers quantified by SRB staining at time points optimized for each system (48 h: 3C and CASM3C systems; 72 h: BT and HDF3CGF systems; 96 h: SAg system). SRB was performed by staining cells with 0.1% SRB after fixation with 10% TCA and reading wells at 560 nm.Viability and proliferation of PBMC (T cells) was quantified by Alamar Blue reduction for the SAg and BT systems. For PBMC viability (referred to as PBMC Cytotoxicity within the assay endpoint names), cells were plated (75,000/well in a 96-well plate) and then chemical samples added for 1 h before addition of activators, SEB and TSST-1 (20 ng/mL final concentration each). Cells were incubated for 90 h. Then, Alamar Blue (20 uL/well) (Invitrogen, Cat DAL1100) was added for 6 h, and the plates were read with a fluorescence microplate reader at 546/580 nm (excitation/emission). For PBMC proliferation, cells were plated and activated as above but incubated for only 16 h prior to addition of Alamar Blue. Plates were read after 6 h.

Structure (SMILES)	outcome	AC50
Cc1ccccc1Cl	inactive	–
CCCCCCCCCCO	inactive	–
Cc1ccc(C)c(C)c1	inactive	–
COc1ccc(S(=O)(=O)N2C(=O)[C@@](c3ccccc3OC)(N3C[C@H](O)C[C@H]3C(=O)N(C)C)c3cc(Cl)ccc32)c(OC)c1	inactive	–
CCCCCCCC=O	inactive	–
Cc1cccc(Nc2cc(Cl)nc(SCC(=O)O)n2)c1C	inactive	–
Cc1cccc(C)c1O	inactive	–
Nc1ccc2c(c1)C(=O)c1ccccc1C2=O	inactive	–
CC(C)c1ccc(C(=O)N=C(N)N)cc1S(C)(=O)=O	inactive	–
c1cc(-c2ccncc2)ccn1	inactive	–
CCc1c(C(=O)NN2CCCCC2)nn(-c2ccc(Cl)cc2Cl)c1-c1ccc(Br)cc1	–	9.94 µM (active)
CCCCOC(=O)CCCCCCCCC(=O)OCCCC	inactive	–
Cc1cc(=O)[nH]c(=S)[nH]1	inactive	–
Oc1ccc2c(c1)OC[C@@H](N1CCC(O)(c3ccc(F)cc3)CC1)[C@H]2O	inactive	–
OC[C@@H](O)[C@@H](O)[C@H](O)[C@H](O)CO	inactive	–
Cc1cccc([N+](=O)[O-])c1C	inactive	–
CCCc1cc(=O)[nH]c(=S)[nH]1	inactive	–
Cc1ccc(Cl)cc1	inactive	–
CC1(C)CC(N=C=O)CC(C)(CN=C=O)C1 (stereo not given)	inactive	–
CCCCCC(=O)O	inactive	–

Structure (SMILES)	outcome	AC50
CNCc1cc(F)ccc1Oc1ccc(Cl)c(Cl)c1	–	30 µM (active)
NC(=O)Cn1c(=O)cc(CCN2CCN(c3nccc4sccc34)CC2)c2ccc(F)cc21	inactive	–
CCCCCCOCCO	inactive	–
CN1CCCC1=O	inactive	–
COc1cc(S(=O)(=O)O)c(C)cc1N=Nc1c(O)ccc2cc(S(=O)(=O)O)ccc12	inactive	–
Nc1nc(N)c2nc(CNc3ccc(C(=O)N[C@@H](CCC(=O)O)C(=O)O)cc3)cnc2n1	inactive	–
COc1cc(-c2nc(NC(=O)c3cc4cc(C)cc(C)c4n3CC(=O)O)sc2CCC2CCCCC2)c(OC)cc1Cl	–	4.61 µM (active)
O=c1[nH]cc(F)c(=O)[nH]1	inactive	–
CC1=C(/C=C/C(C)=C/C=C/C(C)=C/CO)C(C)(C)CCC1	inactive	–
CC(CO)OC(C)CO (stereo not given) (tested in a mixture with another compound)	inactive	–
CC(C)(C)c1cc(O)c(C(C)(C)C)cc1O	inactive	–
C=CCc1ccc(O)c(OC)c1	inactive	–
CC(=O)OC/C=C(\C)CCC=C(C)C	inactive	–
O=C(O)Cc1ccccc1Nc1c(Cl)cccc1Cl	inactive	–
CCCCCCCCCCCCCCCC	inactive	–
CNC(=O)[C@H]1O[C@@H](n2cnc3c(NCc4cc(Cl)ccc4OCc4cc(C)no4)ncnc32)[C@H](O)[C@@H]1N	inactive	–
CC(=O)C(C)=CC1C(C)=CCCC1(C)C (stereo not given)	inactive	–
CC=Cc1ccc(O)c(OC)c1	inactive	–
NS(=O)(=O)c1cc2c(cc1Cl)NCNS2(=O)=O	inactive	–
CCCCCCC(=O)OCC	inactive	–
